PubChem BioAssay (NCI)
The panel holds about 83,000 compounds, 20% with a hit somewhere; the sample as a whole holds those more often.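 Each cell line was grown in a 96-well plate and treated with one concentration of compound for 48 hours. Values below 10 were considered active.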 A number with no mark means an inactive call. Activity calls are given as the source filed them.

What was measured:
Assay in all cases: NCI-60 one-dose screen, 48 h (100 = growth as untreated, 0 = no growth, -100 = all killed)
Conditions in all cases: 10 µM unless noted
SR leukemia = test system: SR leukemia
RPMI-8226 leukemia = test system: RPMI-8226 leukemia
OVCAR-8 ovarian = test system: OVCAR-8 ovarian
OVCAR-5 ovarian = test system: OVCAR-5 ovarian
OVCAR-4 ovarian = test system: OVCAR-4 ovarian
SK-OV-3 ovarian = test system: SK-OV-3 ovarian
IGROV1 ovarian = test system: IGROV1 ovarian
OVCAR-3 ovarian = test system: OVCAR-3 ovarian
HS 578T breast = test system: HS 578T breast
NCI/ADR-RES ovarian = test system: NCI/ADR-RES ovarian
T-47D breast = test system: T-47D breast
BT-549 breast = test system: BT-549 breast
MDA-MB-435 melanoma = test system: MDA-MB-435 melanoma
SW-620 colon = test system: SW-620 colon
MCF7 breast = test system: MCF7 breast
HCT-116 colon = test system: HCT-116 colon
HCC-2998 colon = test system: HCC-2998 colon
KM12 colon = test system: KM12 colon

Row | SMILES | growth (SR leukemia) | growth (RPMI-8226 leukemia) | growth (OVCAR-8 ovarian) | growth (OVCAR-5 ovarian) | growth (OVCAR-4 ovarian) | growth (SK-OV-3 ovarian) | growth (IGROV1 ovarian) | growth (OVCAR-3 ovarian) | growth (HS 578T breast) | growth (NCI/ADR-RES ovarian) | growth (T-47D breast) | growth (BT-549 breast) | growth (MDA-MB-435 melanoma) | growth (SW-620 colon) | growth (MCF7 breast) | growth (HCT-116 colon) | growth (HCC-2998 colon) | growth (KM12 colon)
1 | Cc1ccc(C(C)C)c(OCC(=O)O)c1 | 109% | 107% | 101% | 98.7% | 112% | 108% | 109% | 113% | 101% | 111% | 117% | 112% | 108% | 96% | 100% | 105% | 106% | 108%
2 | CC(C)c1ccccc1NC(=O)N1CCC(C(C)C)CC1 | 92.4% | 105% | 105% | 117% | 96.7% | 105% | 106% | 113% | 102% | 111% | 111% | 103% | 91.9% | 107% | 97.5% | 108% | 109% | 113%
3 | CSc1nsc(N)n1 | 98.4% | 114% | 105% | 107% | 104% | 105% | 97.6% | 110% | 90.7% | 101% | 98.8% | 100% | 102% | 92.9% | 95.8% | 104% | 106% | 101%
4 | CC(C)c1ccc(C(=O)OCCCl)cc1 | 106% | 221% | 94% | 96.5% | 104% | 101% | 109% | 123% | 94.7% | 102% | 91.1% | 100% | 95.9% | 106% | 92.6% | 82.4% | 98.9% | 115%
5 | Cn1/c(=N\N=C\c2ccccc2OCCO)sc2ccccc21 | 89% | 81% | 100% | 104% | 106% | 104% | 70.2% | 95.2% | 99.8% | 109% | 79.3% | 102% | 107% | 109% | 76.9% | 98.8% | 110% | 92.2%
6 | CCCC(=O)c1cccs1 | 95.8% | 105% | 107% | 100% | 103% | 103% | 110% | 107% | 95.2% | 101% | 86.6% | 101% | 104% | 101% | 94.3% | 100% | 99.8% | 105%
7 | Cc1cc(Cl)cc(Cc2cc(Cl)cc(C)c2O)c1O | 1.17% (active) | -22.8% (active) | 48.2% | 69% | 22.2% | 51.5% | 33.1% | -2.69% (active) | 4.77% (active) | -10.7% (active) | 14% | 1.21% (active) | -10.5% (active) | 14% | 22.4% | 8.46% (active) | 13.1% | -5.92% (active)
8 | O=C1C=Cc2ccccc2/C1=C/c1[nH]c(=O)[nH]c1O | 33% | 87.3% | 45.4% | 86.7% | 41% | 32.8% | 33.2% | -32.3% (active) | -6.84% (active) | 67.8% | 39.6% | 20.6% | -6.05% (active) | 22% | 12.9% | 17.2% | 54.1% | 40.2%
9 | Nc1ccc(F)cc1F | 107% | 102% | 116% | 96.3% | 123% | 116% | 105% | 116% | 108% | 108% | 101% | 103% | 107% | 106% | 96% | 88.5% | 113% | 108%
10 | C/C(O)=C(/C=N\C(=S)Nc1ccc(S(=O)(=O)Nc2nccs2)cc1)C(=O)Nc1ccccc1C | 79.1% | 86.3% | 87.7% | 103% | 98.7% | 100% | 106% | 97% | 84.1% | 105% | 90.2% | 99.2% | 109% | 95.6% | 101% | 94.7% | 109% | 96.8%
11 | O=[N+]([O-])c1ccc2[nH]c(=S)n(/C=C(/c3ccc(Cl)cc3Cl)S(=O)(=O)Cc3ccc(Cl)cc3Cl)c2c1 | 83.1% | 98.7% | 93.7% | 108% | 95.9% | 99.1% | 104% | 117% | 106% | 100% | 90.2% | 93.9% | 103% | 114% | 87.8% | 82.8% | 105% | 108%
12 | CCC12OC(COc3ccccc3)CN1CCN2c1ccccc1 (stereo unspecified) | 96.9% [100 µM] | 94.4% [100 µM] | 96.5% [100 µM] | 98% [100 µM] | 95.5% [100 µM] | 106% [100 µM] | 93.4% [100 µM] | 110% [100 µM] | 99.1% [100 µM] | 100% [100 µM] | 90.4% [100 µM] | 105% [100 µM] | 98.6% [100 µM] | 103% [100 µM] | 92.5% [100 µM] | 102% [100 µM] | 115% [100 µM] | 98.9% [100 µM]
13 | Cc1c(-c2ccc(C3CCCCC3)cc2)nc2ccc(F)cc2c1C(=O)O | 7.53% (active) | 56.1% | 37.6% | 76.7% | 84.2% | 58.2% | 29.7% | 41% | 75.3% | 45.7% | 66.1% | 65.2% | 34.5% | 30.6% | 27% | 24.8% | 49.9% | 32%
14 | Cc1cc2c3ccc(C)[n+](C)c3ccc2n1C | 15.4% | 21.2% | 30.3% | 68.2% | 62.6% | 35.9% | 54.7% | 47% | 38.6% | 88.3% | 74.5% | 16.8% | 52% | 15.1% | 57% | 29.4% | 22.2% | 5.81% (active)
15 | Cc1ccc(S(=O)(=O)NC(=O)NCCSSCCNC(=O)NS(=O)(=O)c2ccc(C)cc2)cc1 | 107% | 99.8% | 106% | 93.6% | 112% | 116% | 101% | 109% | 97.5% | 111% | 105% | 125% | 101% | 98.3% | 103% | 113% | 108% | 113%
16 | Cc1ccc(S(=O)(=O)Oc2ccc3sc4c(CO)ccc(NCCN(C)C)c4c(=O)c3c2)cc1 | -38.8% [100 µM] (active) | -43.4% [100 µM] (active) | -73.3% [100 µM] (active) | -93.2% [100 µM] (active) | -97.9% [100 µM] (active) | -85.1% [100 µM] (active) | -74.1% [100 µM] (active) | -79.3% [100 µM] (active) | -44.2% [100 µM] (active) | -58% [100 µM] (active) | -51.8% [100 µM] (active) | -91.2% [100 µM] (active) | -98% [100 µM] (active) | -88% [100 µM] (active) | -76.1% [100 µM] (active) | -75.9% [100 µM] (active) | -88.2% [100 µM] (active) | -68.6% [100 µM] (active)
17 | CCOc1ccc(C(=O)NCC(C)C)cc1 | 102% | 105% | 105% | 105% | 97.2% | 99.7% | 110% | 109% | 107% | 111% | 89.1% | 98.3% | 96.8% | 91.7% | 93.5% | 101% | 114% | 101%
